We go through 56 compounds from PubChem BioAssay AID2025 (NMMLSC, 2009).

Molecules are shown by their SMILES. In all, about 330,000 compounds went through this assay and about 980 (0.3%) were called active. The sample as a whole holds a higher share of actives than the screen did. Unmarked numbers belong to inactive results.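 Rule for the calls: active = percent response vs DMSO below 50%; inconclusive = fewer than 70 events counted for the yeast strain; inactive = the rest.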

The experiment in a line: RPL19A-GFP expression modulators in yeast, primary screen, cell-based, S. cerevisiae, multiplex flow cytometry, MLPCN (AID 2025).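 Note: median channel GFP fluorescence of the barcoded RPL19A-GFP strain; ratio of sample median GFP to plate DMSO average so 100% = DMSO; lower means less RPL19A-GFP as with rapamycin TOR inhibition.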 The conditions noted are these: S. cerevisiae RPL19A-GFP strain, 3 h, at 10 µM, stronger effect = lower value.
`COc1ccccc1/C=C/C(=O)OCC(=O)NC1CCCCCC1`: the percent response vs DMSO was 96.2%.
Take `COc1cc(C(C(=O)NC2CCCC2)N(C(=O)c2ccco2)c2ccccc2C(C)=O)cc(OC)c1OC` (stereo unspecified): the percent response vs DMSO is 108%.
In the case of `CC(=O)c1ccc(N2CCN(C(=O)CCNC(=O)Cn3ccc4ccccc4c3=O)CC2)cc1`, the percent response vs DMSO was 104%.
The figure for `Cc1oc(-c2ccccc2F)nc1CS(=O)CC(=O)NCCN1CCCCC1C` (stereo unspecified) is 100%; for `CC(=NNC(=O)c1ccc2nc[nH]c2c1)c1ccc(Br)cc1` it is 103%; for `Cc1cccc(NC(=O)c2ccc3nsnc3c2)c1C` it is 103%.
For `CCOC(=O)CNC(=O)/C=C/c1c(Cl)cccc1Cl`, the percent response vs DMSO was 94.2%.
As for `COc1ccc(C(=O)NC2CC2)cc1OC1CCN(Cc2ccc(SC)cc2)CC1`, the percent response vs DMSO was 101%.
Turning to `COC(=O)c1cc(C(=O)OCC(=O)Nc2cc(C)on2)cc([N+](=O)[O-])c1`, the percent response vs DMSO was 41.7% [may fluoresce violet] (active).
For the compound `CC(C)(C)NC(=O)C(c1ccc(Cl)cc1)N(CCO)C(=O)c1snc(C(N)=O)c1N` (stereo unspecified), the percent response vs DMSO was 99.5%.
As to `O=C(N/N=C/c1ccc(Cl)c(Cl)c1)c1ccc2nc[nH]c2c1`, the percent response vs DMSO is 99.3%.
In the case of `COc1ccccc1S(=O)(=O)NCc1ccc(C(=O)N(C)Cc2ccc(F)cc2)cc1`, the percent response vs DMSO was 91.3%.
Consider `Clc1c(OCCCn2ccnc2)ccc2ccccc12`, for which the percent response vs DMSO was 99.7%.
Take `CN(NC(=O)C1CC(=O)N(c2ccccc2)C1)C1=NS(=O)(=O)c2ccccc21` (stereo unspecified): the percent response vs DMSO is 102%.
Consider `O=C(CCC(=O)N1CCN(S(=O)(=O)c2ccccc2)CC1)NC1CCCc2ccccc21` (stereo unspecified), for which the percent response vs DMSO was 101%.
`Cc1noc(C)c1S(=O)(=O)NCCc1ccc(S(N)(=O)=O)cc1`: the percent response vs DMSO was 95.7%.
The result for `CCCOc1ccc(/C=N/NC(=O)C2CC2)c(OCCC)c1` reads 101%; that for `O=C(Cc1ccccc1)NNS(=O)(=O)c1ccc([N+](=O)[O-])cc1`, 97.4%.
The figure for `O=C(NCc1ccccc1Cl)C1CCN(S(=O)(=O)N2CCOCC2)CC1` is 91%; for `O=C(NNS(=O)(=O)Cc1ccccc1)c1ccc([N+](=O)[O-])cc1` it is 44.4% [may fluoresce violet] (active).
The result for `CC(C)CCN1CCN=C1N(C)C` reads 99.1%; that for `C/C(=N\NS(=O)(=O)c1ccccc1)c1c(O)cc(C)oc1=O`, 105%; that for `O=C1CN(C(=O)COc2c(Cl)cccc2Cl)c2ccccc2N1`, 91.8%.
Regarding `COc1ccc(/C(C)=N/NC(=O)c2ccc3nc[nH]c3c2)cc1`, the percent response vs DMSO was 22.1% [may fluoresce violet] (active).
As to `Cn1c(=O)oc2cc(S(=O)(=O)NCCC(=O)NCc3ccccc3Cl)ccc21`, the percent response vs DMSO is 106%.
`CCS(=O)(=O)Nc1ccc(C2=NN(C(C)=O)C(c3cccs3)C2)cc1` (stereo unspecified): the percent response vs DMSO was 102%.
For the compound `O=C(c1ccco1)N(Cc1nc2ccccc2c(=O)[nH]1)C1CCCC1`, the percent response vs DMSO is 16.5% [may fluoresce violet] (active).
`CC(=O)OC(C(=O)NCCc1ccccc1)c1cccnc1` (stereo unspecified): the percent response vs DMSO was 47.6% [may fluoresce violet] (active).
On to `Cc1ccc(C23CC4CC(CC(C(=O)NCC(=O)O)(C4)C2)C3)cc1`, for which the percent response vs DMSO was 30% [may fluoresce violet] (active).
The result for `CSc1cccc(NC(=O)C2CCCN2S(=O)(=O)c2ccc3c(c2)CCC(=O)N3)c1` (stereo unspecified) reads 100%; that for `CC1CCN(C(=O)CN(c2ccc(Oc3ccccc3)cc2)S(C)(=O)=O)CC1`, 100%; that for `CCCS(=O)(=O)N1CCCC(C(=O)NCCN2CCCCC2C)C1` (stereo unspecified), 104%.
With `Cc1cc(N2CCOCC2)nc2ccc(NC(=S)N3CCN(Cc4ccccc4)CC3)cc12`, the percent response vs DMSO is 105%.
For `CC(Oc1cc2oc(=O)c3c(c2cc1Cl)CCCC3)C(=O)NCc1ccncc1` (stereo unspecified), the percent response vs DMSO was 14.1% [may fluoresce violet] (active).
Take `O=C(CCC(=O)c1ccccc1)NCc1cccc(C(F)(F)F)c1`: the percent response vs DMSO was 98.9%.
On to `O=C(CNC(=O)c1ccccc1)Oc1ccc([N+](=O)[O-])cc1`, for which the percent response vs DMSO is 103%.
For the compound `O=C(CS(=O)(=O)c1ccc(C(F)(F)F)cn1)NNC(=O)c1ccccc1`, the percent response vs DMSO was 99.4%.
For `Cc1cc(-c2ccc(C)c(S(=O)(=O)Nc3ccc(S(N)(=O)=O)cc3)c2)on1`, the percent response vs DMSO was 99%.
Turning to `Cc1nn(Cc2ccccc2)c(C)c1NS(=O)(=O)c1ccccc1`, the percent response vs DMSO is 125%.
The figure for `Cc1cccc(OCC(=O)NC2CC(C)(C)NC(C)(C)C2)c1` is 98.6%.
As for `Cc1cccn2c(=O)c3cc(C(=O)NCC4CCCO4)c(=N)n(Cc4ccc(F)cc4)c3nc12` (stereo unspecified), the percent response vs DMSO is 97.2%.
With `O=C1CC(=O)Nc2cc(S(=O)(=O)N3CCN(c4cccc(C(F)(F)F)c4)CC3)ccc2N1`, the percent response vs DMSO is 97.6%.
Regarding `COc1cc(SC)ccc1C(=O)NNC(=O)C1COc2ccccc2O1` (stereo unspecified), the percent response vs DMSO was 95%.
Turning to `Cc1cccc(NC(=O)c2cccc(C(=O)Nc3cccc(C)c3C)n2)c1C`, the percent response vs DMSO was 49.4% [may fluoresce violet] (active).
The figure for `CCC(c1nnnn1Cc1ccccc1)N(Cc1cc2cc(OC)ccc2[nH]c1=O)CC1CCCO1` (stereo unspecified) is 94.8%.
The figure for `COc1cc(C2C3=C(CCCC3=O)OC3=C2C(=O)CCC3)ccc1OCC(=O)Nc1ccccc1` is 110%; for `CC(C)=CCCC1(C)C=Cc2c(ccc3c2[nH]c2cc(O)c(C)cc23)O1` (stereo unspecified) it is 97.2%.
The result for `C=CCN(CC=C)S(=O)(=O)c1ccc(C(=O)Nc2nc3c(s2)CCc2ccccc2-3)cc1` reads 103%.
Turning to `COc1ccc(CC(NC(C)=O)C(=O)NC2CCN(C(=O)c3ccc(OC)c(OC)c3)CC2)cc1OC` (stereo unspecified), the percent response vs DMSO was 93.8%.
With `O=C(CSc1ccccn1)Nc1nc2c(ccc3ccccc32)s1`, the percent response vs DMSO is 106%.
In the case of `COCC(C)OC(=O)c1c(N)n(CCCN2CCOCC2)c2nc3ccccc3nc12` (stereo unspecified), the percent response vs DMSO was 27% [may fluoresce violet] (active).
Take `COc1ccc(-n2nnnc2SCc2nc(N)nc(N3CCOCC3)n2)cc1`: the percent response vs DMSO is 48.8% [may fluoresce violet] (active).
Turning to `Cc1ccc(N2CCN(S(=O)(=O)c3ccc(F)cc3)CC2)c(C)c1`, the percent response vs DMSO was 94.2%.
The figure for `NCCCCCC(=O)N/N=C/c1ccc2nccnc2c1` is 48% [may fluoresce violet] (active).
Turning to `CN1CCN(C2Cc3ccc(Cl)cc3Sc3ccc(F)cc32)CC1` (stereo unspecified), the percent response vs DMSO was 100%.
Regarding `COc1ccc(C(=O)Nc2ncc3c(n2)-c2ccccc2CC3)cc1`, the percent response vs DMSO is 97.8%.
